Screens (PubChem BioAssay)
Hits are enriched below; roughly 0.71% of the tested compounds scored in any of these assays.
TRb-SRC2 inh: TRbeta-SRC2 interaction inhibition. Potency, µM (highest dose often 106 µM), inactives show top-dose activity change, negative = inhibition, actives largely listed as inhibitors. TRbeta-SRC2 peptide binding, fluorescence polarization; receptor liganded with 1 µM T3. AID 1469. actives 0.065% (n = 280,000). P10828;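 also: potency is read from the fitted curve at half-maximal effect; plate controls were bound peptide for no effect and peptide without receptor for full effect; nearly all actives have a fitted effect of over 50% in size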
Target sequence (P10828 whole entry, looked up): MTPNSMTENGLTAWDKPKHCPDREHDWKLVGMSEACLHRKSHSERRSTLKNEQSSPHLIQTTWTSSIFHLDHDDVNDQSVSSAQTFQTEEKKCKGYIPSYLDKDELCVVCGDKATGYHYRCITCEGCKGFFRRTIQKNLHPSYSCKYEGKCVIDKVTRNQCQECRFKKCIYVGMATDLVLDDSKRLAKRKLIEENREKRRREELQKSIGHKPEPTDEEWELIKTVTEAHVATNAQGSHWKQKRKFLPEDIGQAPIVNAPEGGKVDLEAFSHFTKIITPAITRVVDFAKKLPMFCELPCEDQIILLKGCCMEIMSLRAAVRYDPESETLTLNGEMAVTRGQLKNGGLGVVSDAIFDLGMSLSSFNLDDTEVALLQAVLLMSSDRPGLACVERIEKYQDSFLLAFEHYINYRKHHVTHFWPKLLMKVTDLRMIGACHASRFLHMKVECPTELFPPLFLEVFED
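A fluorescence polarization screen tested compounds at multiple concentrations against complex formation between 0.6 uM TRb ligand-binding domain and 20 nM Texas Red SRC2 peptide, with 1 uM T3 present; readout after 5 hr.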
CBFb RUNX1 block: inhibitors of human CBF-beta and RUNX1 interaction | AID 1477 | 230,000 tested, under 10 active | Potency, µM (series often up to 59.8 µM), for inactives: at the highest dose activity, negative = inhibition, usual class: inhibitors | AlphaScreen CBFb-His/RUNX1-biotin binding, biochemical | Q01196+Q13951; also: % of control where 0% means no effect
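CBF-beta (His) and RUNX1 (biotin), 30 nM each; 20 min preassociation; + compound, 15 min; + beads 50 ng each (Ni, streptavidin), 90 min; RT; AlphaScreen read.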
Epigenetic derep: regulators of epigenetic silencing causing reporter derepression in mouse cells | murine LDR cells, GFP reporter derepression, 30 h | Potency, µM (doses to about 53.9 µM), for inactives: top-dose GFP activation, most hits filed as activators | actives 0.2% (n = 280,000); also: potency is read from the fitted curve at half-maximal effect; % of control where 0% means no effect; nearly all actives have a fitted effect of over 60% in size
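Derepression of a silenced CMV-GFP reporter in murine LDR cells is scored by enumerating GFP-positive cells with a laser-scanning microplate cytometer after 30 hours of treatment at 37 C.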
TR SRC2 fluor cs: counter-screen for TRb-SRC2 inhibitors: fluorescence interference; TRb/SRC2 Texas Red total fluorescence interference; Potency, µM (titrated, usually from 106 µM), without a hit: at the highest dose fluorescence change, negative = quenching; actives 0.29% (n = 280,000); AID 1479; active = well fitted curve in either direction with a large enough effect; inconclusive = small, poorly fitted or top-dose-only effect; also: potency is read from the fitted curve at half-maximal effect; % is scaled to controls: 0 for no effect and ±100 for the full control effect
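Human TRβ ligand-binding domain (0.6 uM) and Texas Red SRC2 peptide (20 nM) in Tris buffer with 1 uM T3 and 5% DMSO were incubated with pinned compound for 5 hr at ambient temperature. Total fluorescence was computed as S + 2P (555/632 nm).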
GoLoco inh red: blocks human Gai1 binding to RGS12 GoLoco peptide, red readout | Gai1:RGS12 GoLoco peptide FP, rhodamine, 10 min | AID 880 | Potency, µM (doses to about 61.6 µM), inactives show at the highest dose activity, negative = inhibition, hits mostly inhibitors | actives 0.44% (n = 230,000) | P63096; active = well fitted inhibition curve with a large enough effect, not every such curve was filed as active; inactive = no such curve, though single readings can be large or run the other way; also: potency is read from the fitted curve at half-maximal effect; % is scaled to controls: 0 for no effect and ±100 for the full control effect; nearly all actives have a fitted effect of over 30% in size
The depositor's hits bear a star; u = inconclusive; x = no result shown; ! = not active in a repeat; [ ] = remark or other dose. Unless noted, calls follow the shape of the dose curve; as a rule, active = well fitted curve in the direction sought with a large enough effect; inconclusive = small, poorly fitted or top-dose-only effect, or another doubt; inactive = no such curve, though single readings can be large; an effect the other way counts as inactive or inconclusive.

SMILES	TRb-SRC2 inh	CBFb RUNX1 block	Epigenetic derep	TR SRC2 fluor cs	GoLoco inh red
ClC1=C(Cl)C2(Cl)C3C(Cl)C=CC3C1(Cl)C2(Cl)Cl (configuration not stated)	-7%	4%[21.7 µM]	-2%	-1%	20µM*!
CC[N+](C)(CC)CCCOC(=O)C(O)(c1ccccc1)C1CCCCC1 (configuration not stated)	5%	17%	-1%	0%	6.3µM*
CCOS(C)(=O)=O	-1%	8%[21.7 µM]	x	-1%	22µM*
COc1ccc(/C(=C/C(=O)N2CCOCC2)c2ccc(Cl)cc2)cc1OC	-4%[201 µM]	x	x	-1%[201 µM]	x
O=CNC(N1CCN(C(NC=O)C(Cl)(Cl)Cl)CC1)C(Cl)(Cl)Cl (configuration not stated)	4%[201 µM]	x	x	1%[201 µM]	x
O=C(O)COc1ccc(Cl)cc1	4%[201 µM]	x	x	-5%[201 µM]	x
CN(C)c1ccc(/C=C/C=C2/C(=O)NC(=O)N(c3ccccc3)C2=O)cc1	u	-2%	8%	3.2µM*[fluorescent]	-163%
Cc1cccc2sc3nncn3c12	1%[201 µM]	x	x	-4%[201 µM]	x
O=C(O)CCCC[C@@H]1SC[C@H]2NC(=O)N[C@@H]12	-6%	13µM*	4%	0%	5%
CCn1ccnc1CN1CCCC(C(=O)c2cc(F)ccc2OC)C1 (configuration not stated)	7%	-8%	4µM*	-3%	267%
CCCCC/C=C\C/C=C\C/C=C\C/C=C\CCCC(=O)Nc1ccc(O)cc1C	-16%	14%	7%	3.5µM*![quencher]	9%
CN1CC=C2C(C#N)=C(N)C(C#N)(C#N)C(c3ccncc3)C2C1 (configuration not stated)	-24%	-4%	-2%	12%	25µM*
O=C1NC(=O)N(c2ccc(Cl)cc2)C(=O)/C1=C\c1ccc(Sc2nc3ccccc3[nH]2)o1	u	u	1%	45µM*[fluorescent]	-35%
COc1cc(N2CCOCC2)ccc1C=C1C(=O)NC(=O)NC1=O	-21%[53 µM]	-6%	1%	32µM*[quencher]	8%
CO/N=C(/C(=O)OC)c1ccccc1COc1ccccc1C	-6%[201 µM]	x	x	-1%[201 µM]	x
CCN(CC)CCOC(=O)C(O)(c1ccccc1)c1ccccc1	1%	-9%	-1%	-4%	16%
CC[C@]1(O)CC(O[C@@H]2CC(N(C)C)C(O)C(C)O2)c2c(cc3c(c2O)C(=O)c2c(O)ccc(O)c2C3=O)C1C(=O)OC (some centres not stated)	15%	u	u	40µM*[fluorescent]	10%
O=c1c2ccccc2[se]n1-c1ccccc1	5%	u	-9%	-1%	2.8µM*!
CCOP(=O)(OCC)C(NC(=O)c1cccc2ccccc12)C(Cl)(Cl)Cl (configuration not stated)	-17%[53 µM]	-5%	0%	32µM*[quencher]	12%
CNC(=O)OCc1n(C)cc[n+]1C	4%	-1%	u	0%	1.8µM*
CCCCC/C=C\C/C=C\C/C=C\C/C=C\CCCC(=O)NCCc1ccc(O)c(O)c1	3%	-10%	u	-3%	-11%
CC1(C)CN=C(NN=C(/C=C/c2ccc(C(F)(F)F)cc2)/C=C/c2ccc(C(F)(F)F)cc2)NC1	2%[201 µM]	x	x	-1%[201 µM]	x
COC[C@H]1OC(=O)c2coc3c2[C@@]1(C)C1=C(C3=O)[C@@H]2CCC(=O)[C@@]2(C)C[C@H]1OC(C)=O	35µM*	1%	u	45µM*[fluorescent]	-51%
ClC1=C(Cl)[C@]2(Cl)[C@H]3[C@H]([C@@H]4C=C[C@H]3C4)[C@]1(Cl)C2(Cl)Cl	-2%[201 µM]	x	x	-4%[201 µM]	x
Cc1ccccc1-n1c(/C=C/c2ccc(N(C)C)cc2)nc2ccccc2c1=O	3%	x	10µM*	0%	x
SMILES	TRb-SRC2 inh	CBFb RUNX1 block	Epigenetic derep	TR SRC2 fluor cs	GoLoco inh red
CCCN1CCCC2Cc3nc(N)ncc3CC21 (configuration not stated)	0%	1%	0%	-2%	-2%
O=C1NC(=O)C(=Cc2ccc(Sc3ccccc3)o2)C(=O)N1	0%	1%	u	0%	28%
Cc1cc(C)nc(Nc2ccccc2)n1	0%[201 µM]	x	x	-2%[201 µM]	x
COC[C@H](C)N(C(=O)CCl)c1c(C)csc1C	0%[201 µM]	x	x	-4%[201 µM]	x
CCC[N+]12CCC(CC1)C(C(O)(c1ccccc1)c1ccccc1)C2 (configuration not stated)	1%	3%	-1%	-1%	10%
C[N+]1(C)C2CCC1CC(OC(=O)c1ccco1)C2 (configuration not stated)	0%	3%	0%	-1%	10µM*
O=C1C=CC(=O)c2ccccc21	-5%[201 µM]	x	x	-6%[201 µM]	x
CCN(CC)c1ccc(/C=N/c2sc3c(c2C#N)C2CCN3CC2)c(O)c1	9%	-9%	2.8µM*	3%	116%
Oc1cccc2cccnc12	14%	9%	4µM*	-1%	4%[14.2 µM]
CCOc1ccc(N=C2SCCCN2C)cc1	-2%	8%	-2%	-2%	18µM*
Oc1c(Br)cc(Br)cc1Br	-10%[201 µM]	13%[21.7 µM]	x	-4%[201 µM]	4%
Nc1c(C(=O)NCC2CCCO2)c2nc3ccccc3nc2n1Cc1ccco1 (configuration not stated)	-1%	7%	25µM*	-4%	21%
CCOP(=S)(OCC)SCSCC	0%[201 µM]	x	x	-2%[201 µM]	x
O=P(O)(O)CN(CP(=O)(O)O)CP(=O)(O)O	-1%[201 µM]	x	x	-2%[201 µM]	x
[CH3][Hg][Cl]	-4%	24%[21.7 µM]	x	-4%	25µM*
CN1CC(CO)=C[C@H]2c3cccc4[nH]cc(c34)C[C@H]21	-9%	x	0%	2%	13µM*
CN(C)[C@@H]1C(=O)C(C(N)=O)=C(O)[C@]2(O)C(=O)C3=C(O)c4c(O)ccc(Cl)c4[C@](C)(O)[C@H]3C[C@@H]12	0%[53 µM]	u	2%[16.9 µM]	1%[53 µM]	0%[21.6 µM]
CN(C)C1C(=O)C(C(N)=O)=C(O)[C@@]2(O)C(=O)C3=C(O)c4c(O)cccc4[C@@](C)(O)C3CC12 (some centres not stated)	0%	-4%	-1%	u	35µM*
CC(C)[C@@H](Nc1ccc(C(F)(F)F)cc1Cl)C(=O)OC(C#N)c1cccc(Oc2ccccc2)c1 (some centres not stated)	-4%[201 µM]	x	x	3%[201 µM]	x
COc1cccc(C(=O)NN(C(=O)c2cc(C)cc(C)c2)C(C)(C)C)c1C	0%[201 µM]	x	x	3%[201 µM]	x
O=C(CSC1c2ccccc2-c2ccccc21)N/N=C/c1ccccc1C(=O)O	-13%	-7%	-2%	-1%	-7%
CCCN1CCCC2Cc3[nH]ncc3CC21 (configuration not stated)	1%	4%	3%	35µM*![quencher]	-4%
COC(=O)[C@@H]1c2cc3c(c(O)c2[C@@H](O)C[C@]1(C)O)C(=O)c1c(O)cc2c(c1C3=O)O[C@H]1O[C@@]2(C)[C@@H](O)[C@H](N(C)C)[C@H]1O	x	x	x	x	33%[14.2 µM]
